# Assay results: PubChem BioAssay (NCATS)
# Inconclusive results are not listed. Entries that show only a call come without a potency. Values without a mark were called inactive. Calls of active or inactive are those of the source. Calls follow the shape of the dose curve; as a rule, active = well fitted curve in the direction sought with a large enough effect; inconclusive = small, poorly fitted or top-dose-only effect, or another doubt; inactive = no such curve, though single readings can be large; an effect the other way counts as inactive or inconclusive.
# Key:
# [1] = P-glycoprotein substrates identified in KB-8-5-11 adenocarcinoma cell line, qHTS therapeutic library screen (AID 1346987); also: nearly all actives have a fitted effect of over 65% in size; also: potency is read from the fitted curve at half-maximal effect
# How it was run: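 KB-8-5-11: colchicine-selected sub-line of KB-3-1 over-expressing P-gp; assay medium lacked colchicine. 72 h drug exposure at 37 degree C, CellTiter-Glo.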
# Furin (Homo sapiens) = Furin (Homo sapiens) (UniProt P09958); experiment: Furin counterscreen qHTS for Zika virus inhibitors (AID 1347149); also: nearly all actives have a fitted effect of over 70% in size; also: potency is read from the fitted curve at half-maximal effect
# How it was run: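 Fluorogenic cleavage of BOC-RVRR-AMC (2 microM final, Km ~15 µM) was monitored (ex 340, em 450 nm) at 37C after 15 min RT preincubation of 5 nM furin with compounds in HEPES pH 7.0 buffer with CaCl2 and Triton X-100. Percent inhibition was fitted to a 4-parameter Hill curve.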
# [2] = system: Zika virus NS2B-NS3 protease (linked construct); experiment: Confirmatory screen NINDS AMC qHTS for Zika virus inhibitors (AID 1347152); also: potency is read from the fitted curve at half-maximal effect; nearly all actives have a fitted effect of over 70% in size
# How it was run: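 Concentration-response confirmation used the NINDS linked protease (NS2B hydrophilic domain joined to NS3 protease domain), 1 nM, with a 15-min compound preincubation. Substrate, Nle-KRR-AMC at 10 microM, was read by UV fluorescence before and after 15 min.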
# [3] = system: Zika virus NS2B-NS3 protease (unlinked complex); experiment: Confirmatory screen GU AMC qHTS for Zika virus inhibitors (AID 1347153); settings: Recombinant NS2B-NS3 protease, AMC substrate fluorescence;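 also: enzyme at 25 nM with substrate at 10 µM below its Km of 18.3 µM; potency is read from the fitted curve at half-maximal effect; nearly all actives have a fitted effect of over 70% in size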
# How it was run: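 Fluorescence change (ex 340/em 450 nm) over 15 min, ~20% substrate conversion, normalized to no-inhibitor and no-enzyme controls, then Hill-fitted. Unlinked protease at 25 nM; AMC peptide 10 µM.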
# [4] = system: Zika virus NS2B-NS3 protease (unlinked); experiment: Optimization of GU AMC qHTS for Zika virus inhibitors: Unlinked NS2B-NS3 protease assay (AID 1347151); also: series mostly up to about 52 µM; nearly all actives have a fitted effect of over 80% in size
# How it was run: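 In this qHTS, compounds acted on 25 nM unlinked Zika NS2B–NS3 in pH 8.0 Tris/Tween buffer. Cleavage of an AMC peptide ran 15 min at room temperature, to about 20% conversion.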
# Furin (Homo sapiens), sequence (P09958 whole entry, looked up): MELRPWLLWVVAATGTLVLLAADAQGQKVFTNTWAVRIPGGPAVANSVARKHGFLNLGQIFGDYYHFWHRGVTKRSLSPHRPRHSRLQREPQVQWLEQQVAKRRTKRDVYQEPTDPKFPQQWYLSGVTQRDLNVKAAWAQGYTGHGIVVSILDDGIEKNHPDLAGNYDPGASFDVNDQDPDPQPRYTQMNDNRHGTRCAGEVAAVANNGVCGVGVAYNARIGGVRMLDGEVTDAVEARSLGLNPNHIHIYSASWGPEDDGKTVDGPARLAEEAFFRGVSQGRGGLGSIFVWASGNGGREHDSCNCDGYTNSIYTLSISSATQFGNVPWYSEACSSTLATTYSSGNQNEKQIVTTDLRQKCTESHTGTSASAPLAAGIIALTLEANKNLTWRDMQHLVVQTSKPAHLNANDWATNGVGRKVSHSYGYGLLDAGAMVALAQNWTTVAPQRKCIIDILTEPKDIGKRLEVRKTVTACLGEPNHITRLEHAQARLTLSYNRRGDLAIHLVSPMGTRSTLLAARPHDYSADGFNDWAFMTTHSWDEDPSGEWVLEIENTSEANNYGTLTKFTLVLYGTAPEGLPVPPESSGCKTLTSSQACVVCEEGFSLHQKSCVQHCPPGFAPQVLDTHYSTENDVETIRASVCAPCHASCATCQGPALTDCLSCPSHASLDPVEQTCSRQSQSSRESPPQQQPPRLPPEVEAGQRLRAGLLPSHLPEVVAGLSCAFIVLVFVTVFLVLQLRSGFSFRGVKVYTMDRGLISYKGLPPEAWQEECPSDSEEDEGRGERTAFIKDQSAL
smiles,measurement,setting,value
CC(=O)O[C@@H]1[C@@H](OC(C)=O)[C@H](C)O[C@@H](O[C@H]2[C@@H]3C=CO[C@@H](O[C@@H]4O[C@H](CO)[C@@H](O)[C@H](O)[C@H]4O)[C@@H]3[C@@]3(CO)O[C@@H]23)[C@@H]1OC(=O)/C=C/c1ccccc1,Potency,[1],inactive
Cc1c(C2=CCN(C(=O)N(C)C(C)C)CC2)nnn1-c1cccnc1F,Potency,[1],inactive
COc1cc(N2CCOCC2)ccc1NC(=O)c1csc(-c2cccnc2)n1,Potency,[1],11.6 µM (active)
COc1cc(OC)c2c(=O)[nH]c(-c3cc(C)c(OCCO)c(C)c3)nc2c1,Potency,[1],inactive
C=C1CC2[C@@]3(C)C=CC(=O)C(C)(C)C3=C(O)C(=O)[C@@]2(C)C2(C(=O)OC)C(=O)C(C)OC(=O)[C@@]12C (some centres undefined),Potency,[1],8.93 µM (active)
CCCCOC(=O)C(=O)Nc1cccc(-c2nn[nH]n2)c1,Potency,[1],inactive
C/C(=C/CO)CCC1C(C)CCC2C(C)(C)CCCC12C (centres undefined),Potency,[1],inactive
CC1(C)SCCN(S(=O)(=O)c2ccc(Oc3ccncc3)cc2)[C@H]1C(=O)NO,Potency,[1],inactive
O=C(O)c1cc(N(Cc2ccc(C3CCCCC3)cc2)C(=O)c2ccc(Oc3ccccc3)cc2)ccc1O,Potency,[1],inactive
same,Potency,Furin (Homo sapiens),15.6 µM (active)
same,Potency,[2],12.4 µM (active)
same,Potency,[3],9.87 µM (active)
CCC(CC)(NC(=O)C(C)C)C(=O)N[C@@H](CCCN=C(N)N)C(=O)NC1(C(=O)NC(c2ccc(F)cc2)c2ccc(F)cc2)CCCC1,Potency,[1],inactive
same,Potency,Furin (Homo sapiens),inactive
same,outcome,[4],inactive
CCCCCCCOc1cc2c(cc1/C(C)=C/c1ccc(C(=O)O)cc1)C(C)(C)CCS2(=O)=O,Potency,Furin (Homo sapiens),55.5 µM (active)
same,Potency,[2],8.79 µM (active)
same,Potency,[3],8.79 µM (active)
C/C=C(/C)C(=O)O[C@@H]1C[C@@H](OC(=O)CC(C)C)C2(C)C3C(=O)C=C(C)C2C3C1(C)C (some centres undefined),Potency,[1],inactive
CC#C[C@@H](CC(=O)O)c1ccc(OCc2ccc(CN3CCC4(C=Cc5ccccc54)CC3)s2)cc1,Potency,Furin (Homo sapiens),inactive
same,Potency,[2],35 µM (active)
same,Potency,[3],39.3 µM (active)
COc1cc2nc(N3CCN(C(=O)c4ccco4)C4CCCCC43)nc(N)c2cc1OC (centres undefined),Potency,[1],14.6 µM (active)
CC(=O)O[C@H]1C[C@@](O)(C(C)C)[C@@H]2[C@@H](OC(=O)c3ccc(O)cc3)CC(C)=CC[C@@]12C,Potency,[1],inactive
Cc1cc(C)c2c(c1)C(N(Cc1cc(C(F)(F)F)cc(C(F)(F)F)c1)c1nnn(C)n1)CCCN2CC1CCC(C(=O)O)CC1 (centres undefined),Potency,[2],22.1 µM (active)
same,Potency,[3],22.1 µM (active)
O=C(NCCN1CCC(n2c(=O)[nH]c3ccccc32)CC1)c1cc2cc(F)ccc2[nH]1,Potency,[1],inactive
O=C(O)c1ccc(N2C(=O)/C(=C/c3ccc(-c4ccc([N+](=O)[O-])cc4)o3)C=C2c2ccccc2)cc1,Potency,[2],12.4 µM (active)
C=C1/C(=C/C=C2\CCC[C@]3(C)[C@@H]([C@H](C)CC[C@@H](O)C(C)(C)O)CC[C@@H]23)C[C@@H](O)C[C@@H]1O,Potency,[1],inactive
